From PubChem BioAssay AID1508600 (Functional Genomics Laboratory (NCATS/FGL), 2020)
The campaign covered roughly 53,000 sequences. About 3,700 (7%) were called active.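 Rule for the calls: active = gene knockdowns whose robust z-score for IL-1 alpha signal is at least 2 or at most -2, so actives lie on both sides; inactive = the rest.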 Many of the other results were omitted from the sample, so actives are more common in it than they were.

Test: Components of the Cytosolic LPS Sensing Pathway: Gene Identification via Genome-wide siRNA Screen;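 note: robust z of the log signal after scaling to non-targeting control siRNA wells of the plate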
Conditions: RAW264.7 macrophages, IL-1a HTRF, actives lie on both sides, screened at 100 nM (by protocol), cells primed 5 h with Pam3CSK4 first
Summary of the method: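 Three distinct siRNAs per gene were tested singly at 100 nM in RAW264.7 macrophages. Following Pam3CSK4 priming and 24 hour LipidA transfection, IL-1a secretion was read by HTRF.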

| Sequence | z-score |
| --- | --- |
| GGUAGCAUGCUUUUGGUGCTT against Unkl | 0.329 (inactive) |
| GGAUCACAGCAGAAGAAAUTT against Tmem144 | -2.95 (active) |
| GCCGAGCAGAUGUACAGAATT against Zfp39 | 2.93 (active) |
| GCCUUGGUACACUAAACUCTT against Rhcg | -0.426 (inactive) |
| GGCAUUAGGAUACAUAACATT against Rpgrip1l | -0.743 (inactive) |
| GGUCUAUGCGAUGCUAUACTT against Sarm1 | -0.508 (inactive) |
| GGUAGAACUUAUUGUGGACTT against Ly6f | -0.692 (inactive) |
| GCAGGUUUGAUAUAAAAUCTT against Uba2 | 0.162 (inactive) |
| GCCGUUCACCAUGAAAUGGTT against Prkci | -0.898 (inactive) |
| GGGAACUGACAAAUGGAAGTT against Samsn1 | -0.0777 (inactive) |
| GCAUGUGUACCAUUUACCUTT against Prdx1 | 1.87 (inactive) |
| CCUCCCAGUACACUUGAAATT against Cox7a1 | 0.0752 (inactive) |
| GGAUUUGUCAUCCACUUCUTT against Sez6 | -1.79 (inactive) |
| CAGCAUCUUUGAUUGUCUGTT against Tssc4 | 2.15 (active) |
| GACUCUUGUCCCAAGUGUUTT against Bloc1s4 | 0.144 (inactive) |
| CCCUCACAAUGAUCGAUUUTT against Tkt | -0.885 (inactive) |
| GGAGAAGCAUUAUUUUGAATT against Myb | 0.798 (inactive) |
| GGAAGCAUGUGAGAGAAAATT against C130026I21Rik | -1.03 (inactive) |
| CGUGGUGCAGAAUUUUUAUTT against Cldn14 | 1.13 (inactive) |
| GGUGGUUACCAUAGCUGGUTT against Arid2 | 1.67 (inactive) |
| CGUAGAAGUUGAUGAGUCATT against Numb | -1.05 (inactive) |
| CCCUCUUAGUAACUGGCUCTT against Cdhr4 | -0.0846 (inactive) |

| Sequence | z-score |
| --- | --- |
| GGUAGGUCGUCGAGAAUACTT against Prss44 | 0.17 (inactive) |
| GGGCCUAUGCUUACAAACGTT against Pkp3 | 2.37 (active) |
| GGAAAUGUCUUAUGAUAACTT against Col5a1 | 0.194 (inactive) |
| CGUACAGUGAUGAUUUUGATT against Cep162 | 0.218 (inactive) |
| GGGCUAGCAUCACAGUUUUTT against Tigd3 | 2.3 (active) |
| GGAGGAAAAUCAGACAGGATT against Olfr1419 | -0.13 (inactive) |
| CCGGAAGCUAUUGACCAUUTT against Tmem11 | 3.21 (active) |
| CCAUUUCCCAUUUCUGAAGTT against 1700001P01Rik | -2.22 (active) |
| GCUAACAGUAUCCUUAUUUTT against Vmn1r53 | -0.436 (inactive) |
| GGAAGAAAAAGAUGAGAAATT against Hrc | 0.394 (inactive) |
| GCAGUCAUGGGUUCUUAAGTT against Gng3 | 0.109 (inactive) |
| GGUGUUUGAGUCAACAGACTT against Oard1 | -2.1 (active) |
| CGAACAUGUACAACAAAGATT against Cacna2d3 | -0.181 (inactive) |
| GCCCUUACAUUUUAUACUATT against Zfp93 | 1.1 (inactive) |
| GGCCCUGACAGAGGAAAAATT against Impa2 | -1.16 (inactive) |
| GUAUUAUAGACACCUUGCATT against Phip | -0.835 (inactive) |
| GGACAAAGGGAUAAUGCUGTT against Aldoc | 0.735 (inactive) |
| GGAUCAUAGUUACAAGGCUTT against L3mbtl2 | 0.458 (inactive) |
| UCACAGUCAUCAUUGUUUCTT against Olfr825 | -2.83 (active) |
| CCUAAACCAGUCUUUUCUCTT against Cnep1r1 | 0.369 (inactive) |
| GCAGGGAUCUGGAUUUAAUTT against Arf5 | 3.37 (active) |
| GCUCUUGUAAAUUUGUGAATT against Usp10 | -0.331 (inactive) |

| Sequence | z-score |
| --- | --- |
| GGUUAAAUAUGUAAACCACTT against Slco2b1 | 0.0949 (inactive) |
| GGGAUUCUUUUUGUGGAAATT against Trim62 | 0.636 (inactive) |
| GGUUUUGAAAUUCCAGAAUTT against Nol9 | -0.22 (inactive) |
| GGUCUCAGCAAUCUGUUCCTT against 1700029I15Rik | -2.15 (active) |
| GGCACAGUUCUGGAAGAUGTT against Qtrt1 | -1.02 (inactive) |
| GGAAGAUGCCUUUUCCAAGTT against Syt1 | 0.752 (inactive) |
| GGCGAUUAAACUAUACAUUTT against Rrm2 | 0.0358 (inactive) |
| GGUAAAAGCUACCAUUCAGTT against Ap2a2 | -0.947 (inactive) |
| GGUGCUGACUCCGACUAAATT against Nhsl1 | 1.2 (inactive) |
| GGCAACAUCACUGAGUAUCTT against Glg1 | 0.57 (inactive) |
| GGACAGACUGAUUAAGAAATT against Paqr8 | -0.569 (inactive) |
| GAUCUGGCUGCUUCUUACCTT against Porcn | -0.623 (inactive) |
| GCAGCACGAACUGAUGACGTT against Plcd3 | -2.18 (active) |
| GGCCAAGAAGACAAGAAAATT against Ddx54 | 0.502 (inactive) |
| CGUAUUAUCUGAGUGAACATT against Fth1 | -0.974 (inactive) |
| GCAUCGUCCUCCAAAGAUUTT against Sf3b1 | -3.01 (active) |
| GGAUUUAGAUCACUUGGAGTT against Tmem68 | -0.811 (inactive) |
| GGAGGCCUUGUACUUACACTT against Rspo1 | 1.26 (inactive) |
| GGCACUGCCAUUAACAAAATT against Nrip1 | 0.0122 (inactive) |
| GGAGAAGCAGAUUCUUCAATT against Calhm6 | -0.0547 (inactive) |
| GGAGCACAGUCUCAUGAAUTT against A130014H13Rik | -1.44 (inactive) |
| CCUGUCUUUAGUGGACUUUTT against Olfr1453 | 0.22 (inactive) |

| Sequence | z-score |
| --- | --- |
| GGAGCAUAGAAAAGACAAUTT against Grk2 | 2.69 (active) |
| GGAGAUCGAUAUUCGACUATT against 4933434E20Rik | -2.48 (active) |
| GGAACAAGGUAAAAUACAUTT against Nthl1 | 3.88 (active) |
| GGAAAUGUUCUUCAUGUCATT against 1110038F14Rik | -1.95 (inactive) |
| GCCCAUUUUAGUAAACGAATT against Dspp | 1.87 (inactive) |
| GCUCAGGCAAGACUCAUUGTT against Trim45 | -0.57 (inactive) |
| GGGAACUGUUCCAUCUUGCTT against Olfr606 | 0.979 (inactive) |
| CGAUGUUGAGGGAUUAUCUTT against Tstd2 | -2.25 (active) |
| GGAAGUCCAACUUCUUCCATT against Ebf4 | -0.153 (inactive) |
| CCGAAGUUCACCCUAAAGGTT against Lmna | -0.485 (inactive) |
| GGGAAGCCUUUCUUGUCAGTT against Vmn1r40 | -0.847 (inactive) |
| CGGUCAUUAAUGAAGCCUGTT against Pamr1 | 2.65 (active) |
| ACCUCAAGACAGUGCAAAUTT against H2bc4 | -1.41 (inactive) |
| CGGUAUCUUGGUCAACCUGTT against Naaa | 0.955 (inactive) |
| AGAAAUGCCUCUUCAGUGATT against Olfr884 | 1.59 (inactive) |
| GGUGAACUUUACCUUCAACTT against Mov10 | 0.867 (inactive) |
| CCUGGUGCCUUUAUCUACCTT against Ctxn1 | 0.907 (inactive) |
| GGAGAAGAUAGAAGCUGAGTT against Rad23a | -1.66 (inactive) |
| GGAGCUAAACCAAUGGCAATT against Txndc15 | 0.479 (inactive) |
| GGACAUUGCAUUGCUCAUGTT against Sec1 | -0.526 (inactive) |
| GGGAUGACUUGGAGUCUCUTT against Csnk1d | -0.0473 (inactive) |
| GUGUACGUCUGUUAACACATT against Dad1 | -2.1 (active) |

| Sequence | z-score |
| --- | --- |
| GGUGCUUAUAUUGCUUCCCTT against Psmb5 | -0.147 (inactive) |
| CGCAGAUCAAUUUUCAUAGTT against Kif2a | 0.471 (inactive) |
| GCCACUAUUGAAGCUUGCCTT against Olfr1209 | 1.32 (inactive) |
| GGGUACAGUCCGAUACAGUTT against Nploc4 | -1.79 (inactive) |
| ACAGGAGUCCAUAGCCGUCTT against Aspscr1 | -1.47 (inactive) |
| GGUGAUGGAAAUAAACUACTT against Dhrs7b | 1.44 (inactive) |
| GGGUCAACUACUCACACUGTT against Crhr2 | 0.78 (inactive) |
| GGCUGUCUUCAUCUUAGAUTT against Copz2 | -2.61 (active) |
| GGUAAGCUCCAAUUAUGCCTT against Ubr3 | 0.0463 (inactive) |
| GGUUGAAGUCACAAAAGAATT against Prkg1 | -0.619 (inactive) |
| GGAUUUAGGCCUUAUCAUCTT against Atf3 | -2.12 (active) |
| CCUAUAAAGCUCUAAAGGATT against Caprin1 | 0.115 (inactive) |
| GGCUGCAUCUAUAACAUAATT against Olfr611 | -0.767 (inactive) |
| GGACGAGUGCCUGUUUUCATT against Med8 | 4.09 (active) |
| GGUCGUUCAGAAGCACCAGTT against Aldh16a1 | -1.31 (inactive) |
| CCAAAAGUGGAGAGCGACATT against Cnrip1 | -1.32 (inactive) |
| GCAUCUUAGGCAUUGCUAGTT against Pcna | -0.156 (inactive) |
| GAGGGCCAUCUCUGACAUGTT against Avp | 0.369 (inactive) |
| CGCACAAAGGAUUUUUGUATT against Epha7 | -0.064 (inactive) |
